# ChEMBL document CHEMBL3988442, “University of Dundee, Small-Polar-MMV Screening Library” (2021)
# About 13,000 (27%) of roughly 48,000 compounds showed an effect of 50% or more. The list shows a part of the results.
# Tested on: Wolbachia pipientis
# Test: Anti-Wolbachia Cell-Based Screen
# Format: functional
# Parameters: scale not given: in the data most compounds retested in dose-response had high values
# Conditions: 5 µM
row,SMILES,Percent Effect
1,COCCN1C(=O)CCC12CCCN(Cc1ccccc1F)C2.O=C(O)C(F)(F)F.O=C(O)C(F)(F)F (centres undefined),-19.88%
2,CN1CCC(N[C@@H]2CO[C@H](CNC(=O)C3CCCC3)[C@H]2O)CC1,-10.26%
3,COc1cccc(N2CCC(CNC(=O)CN3CSCC3=O)C2)c1 (centres undefined),-9.493%
4,CC(CCO)Nc1cccc(C(F)(F)F)n1 (centres undefined),-9.729%
5,COc1ccc(NC(=O)CCSc2ccc3nncn3n2)c(OC)c1,100.6%
6,CC(C)CCNC(=O)c1ccc(Cl)c(NS(C)(=O)=O)c1,2.284%
7,Cc1nc(CN2CCN(c3nc4c(s3)c(C)nn4C)CC2)cs1,119.2%
8,CC(C)CC(=O)N1CC[C@@H]2CN(CC(=O)N(C)C)S(=O)(=O)[C@@H]2CC1,-34.28%
9,CC(C)N1CCOC(CC(=O)N2CC(c3ccncc3)C2)C1 (centres undefined),103.1%
10,Cc1cnccc1N1CCN(C[C@]2(O)CCCN3CCCC[C@@H]32)CC1,-12.63%
11,O=C(c1ccsc1)N1CCC(Nc2cccnn2)CC1,95.56%
12,CS(=O)(=O)c1snnc1C1CCN(Cc2cccnc2)CC1,133.5%
13,Cc1nc(N2CCOCC2)nc2c1COCC21CCN(CC(C)C)C1 (centres undefined),0.306%
14,CSc1ccc(S(=O)(=O)N2CCCCC2CCNC(C)=O)cc1 (centres undefined),-2.003%
15,CCOC(=O)[C@]12CCCN(Cc3nccs3)C[C@H]1CN(CC(C)C)C2.O=C(O)C(F)(F)F.O=C(O)C(F)(F)F,11.11%
16,COCC(=O)N1CCC2(CC1)NC(=O)c1ccccc12.Cl,-6.733%
17,CCCS(=O)(=O)NCc1ncc(C)c(OC)c1C,21.89%
18,O=C(NC1CCc2c(ccc(=O)n2CC2CC2)C1)c1cscn1 (centres undefined),-44.11%
19,O=C(Cc1ccc(F)cc1Cl)N1C[C@@H](CN2CCC(O)CC2)[C@@H](CO)C1,-45.53%
20,Cc1cccc(CN2CC[C@H]3O[C@H](C(=O)Nc4cnccn4)CC[C@H]32)n1.O=C(O)C(F)(F)F.O=C(O)C(F)(F)F,108.3%
21,CC(C)(C)c1c[nH]c([C@@H]2COCCN2C2CCNCC2)n1,-5.137%
22,Cc1csc(N2CCC(NCC3(O)CCc4ccccc43)CC2)n1 (centres undefined),-8.914%
23,COc1c(CNC2CCOc3ccccc32)c(C(C)C)nn1C (centres undefined),-0.8821%
24,CC(=O)N1CCCC(c2ccc(CO)c(-c3c(C)noc3C)n2)C1 (centres undefined),98.56%
25,CCc1nc(CN2CCCN(C(=O)CCSC)CC2)cs1,-7.739%
26,O=C(O)CC1COCCN1C(=O)C1(c2ccc(Cl)cc2)CCC1 (centres undefined),14.34%

row,SMILES,Percent Effect
1,CNC(=O)CCc1cc(C)nc(C2CCN(CC(=O)N(C)C)CC2)c1,129.2%
2,CC(C)(NC(=O)NCc1cccc(Br)c1)C(=O)O,23.95%
3,CCN(CC)C1CCN(C(=O)c2cc(CC(C)C)nn2CC)C1 (centres undefined),33.04%
4,NC(=O)c1cnc(-c2ccccc2)nc1CCNC(=O)CN1CCCC1,124.4%
5,O=C(Cc1ccc2c(c1)OCCO2)NC1CCN(CC(F)F)CC1,2.104%
6,O=C(c1ccc(N2CCCC2)nn1)N1CCCC(n2cccn2)C1 (centres undefined),6.785%
7,Cc1ccc(S(=O)(=O)N2CC[C@@H](O)C2)c(F)c1,-13.3%
8,COc1ccccc1COCC(O)CN(C)c1ccc(C)cc1C (centres undefined),-38.72%
9,O=c1[nH]c2c(c(=O)n1C1CCCCC1)CCC2NCCc1ccccc1 (centres undefined),24.49%
10,CCOc1ccc(NS(=O)(=O)c2cc(C)c(C(=O)O)s2)c(C)c1,5.769%
11,NC(=O)c1ccccc1Oc1cnc(C2CCCN2)cn1 (centres undefined),134.2%
12,COc1ccc(NC(=O)CSC(F)(F)F)cn1,1.311%
13,Cc1ccc(NC(=O)c2n[nH]c(-n3cnnc3)n2)cc1C,9.368%
14,Cc1cc(I)c2c(c1)C(=O)C(CN1CCCC1)(CN1CCCC1)CO2,118.1%
15,CCCN(CCc1cccc(F)c1)c1ccc2nnnn2n1,9.519%
16,CC(C)C(NC(=O)c1ccc(=O)[nH]c1)c1nnc2n1CCNCC2 (centres undefined),5.765%
17,O=C(CCOc1cccc(F)c1)N1CCCC1Cn1cccn1 (centres undefined),124.8%
18,CCC(C)NC(=O)NCc1cc2n(n1)CCCN(C1CCCCC1)C2 (centres undefined),123%
19,Cn1ccnc1CN1C(=O)CO[C@H]2CN(Cc3ccc(F)c(F)c3)C[C@H]21,5.068%
20,NC(=O)c1cnn2c(C3CCCN(C4CCOCC4)C3)ccnc12 (centres undefined),143.8%
21,Cn1nc(C(=O)NC2CC(C)(C)NC(C)(C)C2)cc1NC(=O)C1CC1,-0.3555%
22,O=C(O)C(F)(F)F.O=C1COC2(COCCN(Cc3ccsc3)C2)CN1c1ccc(F)cc1 (centres undefined),3.467%
23,Cc1nccn1CCCC(=O)N1CCN(c2cccnc2)CC1,-0.7063%
24,CC1CCN(S(=O)(=O)NC(C)Cc2ccco2)CC1 (centres undefined),1.293%
25,Cc1nccn1-c1ccc(=O)n(CCNC(=O)c2ccccn2)n1,116.7%
26,CC(=O)c1sc(C(NC(=O)c2ccccc2)C2CC2)nc1C (centres undefined),5.718%

row,SMILES,Percent Effect
1,Cc1ccc(C)c(OCCNC(=O)[C@@H]2CCCCN2)c1,-1.478%
2,CC(C)c1nc(CN2CCN(CC3CCCO3)CC2)cs1 (centres undefined),2.342%
3,CNc1cc(C)nc(N2CCC3(CC2)[C@H](O)C[C@@H]3OCCO)n1,4.937%
4,O=C(NCc1ccc(F)cc1)NCC1(N2CCOCC2)CCSC1 (centres undefined),-10.73%
5,Cc1noc(C)c1CN1CCC2(CC1)NC(=O)CC2c1ccccc1.O=C(O)C(F)(F)F (centres undefined),92.37%
6,COCC(=O)N1CCC2(CC1)CC(=O)N(Cc1ccc(Cl)cc1)C2,-7.837%
7,CNS(=O)(=O)c1cc(C(=O)NC2COc3ccccc3C2)ccc1OC (centres undefined),-1.094%
8,Cn1cc(CN2CCO[C@H]3CN(Cc4ccco4)C[C@H]32)cn1,-13.96%
9,CCN(C(C)c1cccc(O)c1)S(=O)(=O)c1cccnc1 (centres undefined),-1.511%
10,NC(=O)CCC1CCCN(c2ccc3c(Cl)ccnc3c2F)C1 (centres undefined),-4.467%
11,CCc1c(C)sc2ncnc(N3CC[C@@H](N4CCC(O)CC4)[C@H](O)C3)c12,-2.578%
12,Cn1nccc1-c1nc2c(cc1C(=O)O)CCN(C(=O)C1CC1)CC2.O=C(O)C(F)(F)F,-10.62%
13,COc1cc(C)ccc1OCc1nc(C(=O)N2CCCNC(=O)C2)co1,5.427%
14,CO[C@H]1CCN(c2nnc(C)s2)C[C@@H]1Cc1cccc(C)c1.O=C(O)C(F)(F)F,71.03%
15,Cn1cc(N2CC3(CCN(S(=O)(=O)C4CC4)C3)CC2=O)cn1 (centres undefined),-15.9%
16,CC(C)CC(CCO)CNC(=O)N1CCCC1(C)C (centres undefined),-11.2%
17,CC(=O)N(Cc1noc(C)n1)C1CCN(Cc2ccc(C#N)cc2)C1 (centres undefined),102.5%
18,O=C(Nc1ccccc1C(=O)N1CCCC1)NC1CCOCC1,-1.242%
19,Cc1ccc(CNC(=O)CN2CCN(CC(O)C3CC3)CC2)cc1.Cl.Cl (centres undefined),-4.273%
20,COc1ccc(C(C(=O)O)N2CCCN(C3CCCCC3)CC2)cn1 (centres undefined),6.723%
21,O=C(c1csc(-c2ccco2)n1)N(CC1CCOC1)C1CC1 (centres undefined),-4.102%
22,O=C(NCCCO)Nc1cccc(Cl)c1F,-20.85%
23,Nc1nnc(SCC(=O)NCC(O)c2ccccc2)s1 (centres undefined),7.273%
24,CN[C@@H]1CCC[C@@H](Oc2ccccc2Oc2ccc(C)cc2)[C@@H]1O,109.8%
25,CCOCC1CC2(CCN(C(=O)c3ccccn3)CC2)CO1.O=C(O)C(F)(F)F (centres undefined),-17.18%
26,CCOC1CCCN(C(=O)c2ccccc2NCc2cccnc2)C1 (centres undefined),55.92%

row,SMILES,Percent Effect
1,CCCNS(=O)(=O)c1ccc(C(=O)NC(CC)c2cnn(C)c2)cc1 (centres undefined),-2.749%
2,Cc1n[nH]c(C)c1Sc1ccccc1NC(=O)N1CCOCC1,-5.626%
3,Cc1ccc(N2C[C@H](C(=O)N3CCOCC3)[C@@H]3CCO[C@@H]3C2)nn1,-2.103%
4,Cc1csc(CN(C)C(C)C(=O)N2CCc3ccccc3C2)n1 (centres undefined),7.72%
5,COCCN1CC[C@]2(CN(C(=O)c3ccc[nH]3)C[C@H]2C)C1=O,91.74%
6,NC(=O)c1c[nH]nc1NC(=O)c1ccc(Cl)cc1,91.07%
7,CCCS(=O)(=O)N1CCC2(CCCC(=O)N2C)CC1,-27.87%
8,O=C(NCc1ccco1)C1CCCN1Cc1nc(-c2ccco2)no1 (centres undefined),-1.216%
9,Cc1nnc(N2C[C@@H]3CCCO[C@@H]3[C@H](N3CCCC3=O)C2)s1.O=C(O)C(F)(F)F,-2.907%
10,CCN(Cc1cccc(C)c1)Cn1nc(C)c2c(C)onc2c1=O,127.1%
11,Cc1noc(CCCC(=O)NC(C)c2ccccn2)n1 (centres undefined),-13.35%
12,O=C(NCCc1c[nH]cn1)C1CCCN(C2CCOCC2)C1 (centres undefined),-7.633%
13,CC(C)Nc1ncnc2c1CCN(C(=O)NCc1cccc(F)c1)CC2,86.35%
14,O=c1[nH]nc2c(S(=O)(=O)N3CCN(c4ccc(F)cc4)CC3)cccn12,130.4%
15,CN(C)CCNC(=O)c1sc2ccccc2c1C1CCC(CN)CC1.Cl (centres undefined),88.67%
16,Cc1ccc(CN2C[C@@H]3C[C@H](C(=O)NCC4CC4)N(C)[C@@H]3C2)o1.O=C(O)C(F)(F)F.O=C(O)C(F)(F)F,102.8%
17,Cc1cnn(CC2CCCN2C(=O)c2sccc2C#N)c1 (centres undefined),-6.888%
18,CNC(=O)c1cccnc1N1CCN(C/C=C/c2ccccc2)CC1,6.453%
19,O=C(CCn1cncn1)NC1CCS(=O)(=O)C1 (centres undefined),5.446%
20,Cl.Cn1nc(C2CCCN(Cc3ccc(F)c(F)c3)C2)c2nccnc21 (centres undefined),94.15%
21,Cc1nnc(CN2CCC3(CCC(=O)N(C4CC4)C3)CC2)o1,3.003%
22,O=C(CN1CCCS1(=O)=O)Nc1cccc(COC2CCCCC2)c1,13.44%
23,Cc1ccc(CN2CCOC3(CCCN(C(=O)c4ccco4)C3)C2)s1.O=C(O)C(F)(F)F (centres undefined),12.79%
24,CCOc1ccc(C#N)cc1NCC(=O)NC(=O)Nc1ccccc1,91.19%
25,Cn1ccnc1CN1C[C@@H](CN2CCCC2)[C@@H](CO)C1,2.193%
26,COc1ccccc1CN1CCc2c(nc(-c3ccccn3)[nH]c2=O)C1,118.7%
